Experiments:
Conditions in all cases: concentration: 1 μM, replicates: in singlicate; n = 1
[1] = test system: CLK2
[2] = test system: CLK3
[3] = test system: CLK4
[4] = test system: CSF1R-autoinhibited
[5] = test system: CSF1R
[6] = test system: CSK
[7] = test system: CSNK1A1L
[8] = test system: CSNK1A1
[9] = test system: CSNK1D
[10] = test system: CSNK1E
[11] = test system: CSNK1G1
[12] = test system: CSNK1G2
[13] = test system: CSNK1G3
[14] = test system: CSNK2A1
[15] = test system: CSNK2A2
[16] = test system: T1, CTK
T1 construct: gene MATK

[17] = test system: DAPK1
[18] = test system: DAPK2
[19] = test system: DAPK3
[20] = test system: T2, DCAMKL1
T2 construct: gene DCLK1
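Note: KINOMEscan kinase panel screen.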

Row | Compound | %Inh [1] | %Inh [2] | %Inh [3] | %Inh [4] | %Inh [5] | %Inh [6] | %Inh [7] | %Inh [8] | %Inh [9] | %Inh [10] | %Inh [11] | %Inh [12] | %Inh [13] | %Inh [14] | %Inh [15] | %Inh [16] | %Inh [17] | %Inh [18] | %Inh [19] | %Inh [20]
1 | O=C(Nc1n[nH]c2nc(-c3ccccc3O)ccc12)C1CC1 [SB-711880] | 16% | 0% | 11% | 16% | 0% | 0% | 76% | 25% | 0% | 0% | 0% | 0% | 28% | 49% | 84% | 36% | 12% | 0% | 21% | 22%
2 | CS(=O)(=O)c1cccc(CNc2nc(Nc3ccc4c(c3)CCC(=O)N4)ncc2C(F)(F)F)c1 | 22% | 0% | 24% | 0% | 20% | 1% | 0% | 0% | 0% | 0% | 0% | 4% | 0% | 17% | 51% | 0% | 0% | 0% | 11% | 36%
3 | c1ccc(Oc2ccc(Nc3ccnc4cc(-c5ccc(CN6CCCCC6)o5)ccc34)cc2)nc1 [GW567143] | 0% | 0% | 6% | 0% | 54% | 71% | 12% | 1% | 10% | 13% | 0% | 6% | 3% | 15% | 12% | 5% | 0% | 0% | 0% | 4%
4 | COc1ccc(NC(=O)c2ccoc2)cc1-c1ccc(C(=O)NCC2CC2)cc1 [GW810437] | 16% | 0% | 6% | 3% | 7% | 0% | 8% | 0% | 0% | 3% | 0% | 0% | 0% | 0% | 0% | 15% | 0% | 17% | 13% | 0%
5 | O=C(O)C(F)(F)F.O=c1[nH]ccc2nc(N[C@@H]3CCNC3)nc(Nc3ccc4c(c3)S(=O)(=O)CC4)c12 [GSK2181306] | 95% | 17% | 80% | 0% | 86% | 5% | 90% | 97.7% | 96.7% | 96.3% | 85% | 87% | 94.4% | 99.2% | 99.9% | 16% | 99.5% | 97.8% | 99.6% | 95.7%
6 | CN(c1ccc(NC(=O)N2CCN(CCCN3CCOCC3)CC2)cc1)c1ccnc(Nc2ccc(CS(C)(=O)=O)cc2)n1.Cl [GW830899] | 0% | 0% | 0% | 0% | 66% | 24% | 79% | 25% | 5% | 0% | 19% | 6% | 5% | 0% | 0% | 0% | 4% | 0% | 0% | 0%
7 | Cc1ccc(NC(=O)c2ccnc(N3CCCCC3)c2)cc1-c1ccc(C(=O)NCC2CC2)cc1 [GW775610] | 0% | 0% | 0% | 5% | 23% | 0% | 20% | 1% | 0% | 0% | 0% | 20% | 0% | 0% | 0% | 25% | 100% | 0% | 12% | 0%
8 | Nc1cccc(-c2ccc3c(N)n[nH]c3c2)c1 [GSK2193613] | 10% | 0% | 64% | 17% | 2% | 0% | 13% | 0% | 8% | 5% | 13% | 0% | 18% | 27% | 61% | 0% | 0% | 6% | 4% | 13%
9 | Cl.Cl.NCC(NC(=O)c1cc(-c2cccnc2)c(-c2ccnc3[nH]ccc23)s1)c1ccccc1 (centres unmarked) [GSK1323434] | 51% | 12% | 60% | 30% | 44% | 0% | 77% | 91.5% | 96.7% | 99% | 39% | 63% | 68% | 32% | 40% | 0% | 59% | 21% | 27% | 21%
10 | O=C(Nc1n[nH]c2nc(-c3cccc(O)c3)ccc12)C1CC1 [SB-711805] | 20% | 16% | 0% | 0% | 0% | 100% | 6% | 0% | 11% | 34% | 6% | 0% | 25% | 52% | 82% | 0% | 17% | 0% | 23% | 17%

— article PMC5540273 (PLoS ONE, 2017)
